# Experimental data as given in PubChem BioAssay.
# Calls of active or inactive are those of the source.
# Legend:
# [1] = target: Albumin (Bos taurus) (UniProt P02769); experiment: compounds binding labelled BSA control protein – biochemical, small-molecule microarray, Alexa647 label, 635/667 nm fluorescence, artefact control for SMM control protein annotation, profiling panel (AID 1118); conditions: BSA-A647 binding, fluorescence 635 nm, higher = more signal;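 note: score merges 667 nm emission intensity and signal-to-noise per printed compound spot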
# [2] = probe aXIP binding to arrayed compounds – biochemical, NeuroSMM set, 635/667 nm fluorescence, primary screen (AID 1119); conditions: small-molecule microarray, higher = more signal, called active from +8 up or from −8 down;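 note: probe is the protein aXip251-270 applied at 1 µg/mL to compound-printed slides; binding of probe to printed compounds measured as 667 nm fluorescence plus signal to noise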
# [3] = probe aNOTCH3 binding on compound microarray – biochemical, small-molecule microarray, 635/667 nm fluorescence, primary screen (AID 1120); conditions: higher = more signal;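 note: probe is a biotin-tagged antibody raised against NOTCH3 rather than NOTCH3 protein; score merges spot fluorescence near 667 nm with spot signal to noise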
# [4] = probe aNOTCH2 binding on compound microarray – biochemical, small-molecule microarray, 635/667 nm fluorescence, primary screen (AID 1121); conditions: higher = more signal;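 note: score merges feature fluorescence read at 667 nm with its signal to noise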
# [5] = target: Carbonic anhydrase 2 (Homo sapiens) (UniProt P00918); experiment: compounds binding carbonic anhydrase 2 – biochemical, small-molecule microarray, Alexa647-labelled CAII, profiling panel (AID 1122); conditions: CAII-A647 binding fluorescence, higher = more signal
# [6] = COS7 lysate on small-molecule microarray, probe aHis, 635 nm (AID 1123); conditions: COS7 cell lysate, fluorescence, higher = more signal;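 note: z-score combines 667nm fluorescence intensity with signal-to-noise per printed compound spot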
# [7] = probe aLAP1 signal on lysate-treated microarray – cell lysate, small-molecule microarray, COS7 lysate, primary screen (AID 1124); conditions: probe aLAP1, fluorescence, higher = more signal;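 note: lysate comes from COS7 cells expressing LAP1 and is applied at 0.3 µg/mL; score merges spot fluorescence near 667 nm with signal-to-noise over triplicate slides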
# [8] = tested on: Sam68 (KHDRBS1); experiment: compounds binding KHDRBS1 protein – biochemical, small-molecule microarray, 635 nm fluorescence, primary screen (AID 1125); conditions: higher = more signal;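 note: score merges 667 nm channel intensity with signal to noise over triplicate slides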
# [9] = tested on: Chordin-like protein 2 (CHRDL2); experiment: compounds binding chordin-like 2 – biochemical, small-molecule microarray, 635 nm fluorescence, primary screen (AID 1126); conditions: fluorescence 635 nm, higher = more signal;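 note: printed compound slides probed with Chrdl2 protein at 4 µg/mL for 1 h at 4 C; score merges 667 nm emission intensity with signal to noise over three replicate slides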
# [10] = target: Concanavalin-A (Canavalia ensiformis) (UniProt P02866); experiment: compounds binding concanavalin A lectin – biochemical, small-molecule microarray, Alexa647 label, 635 nm, artefact control for SMM control protein annotation, primary screen (AID 1127); conditions: ConA-A647 binding fluorescence, higher = more signal;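 note: z combines 667 nm emission intensity with signal-to-noise across three replicate slides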
# [11] = compounds binding Alexa647 anti-His antibody – biochemical, small-molecule microarray, 635 nm fluorescence, artefact control for SMM control protein annotation, primary screen (AID 1128); conditions: higher = more signal;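 note: score merges feature fluorescence with signal-to-noise for each printed compound spot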
# [12] = tested on: Human papillomavirus type 1a E7 protein (residues 1-88); experiment: HPV1a E7 small-molecule binders, primary screen, biochemical, small-molecule microarray, residues 1-88, 635 nm (AID 1129); conditions: small-molecule microarray binding, fluorescence 635 nm; higher = more signal
# [13] = target: Focal adhesion kinase 1 (Homo sapiens) (UniProt Q05397); experiment: PTK2 protein binding on printed compound slides – biochemical, small-molecule microarray, 635/667 nm fluorescence, BSA, DTT, primary screen (AID 1130); conditions: 635 nm fluorescence, higher = more signal;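 note: composite of spot emission at 667 nm and signal to noise over triplicate slides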
# [14] = tested on: Fibrinogen (Alexa647-labelled); experiment: Alexa647-fibrinogen binding to printed small molecules – biochemical, small-molecule microarray, 635/667 nm fluorescence, artefact control for SMM control-protein annotation, profiling panel (AID 1131); conditions: fibrinogen-A647 binding fluorescence, higher = more signal;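 note: z-score merges 667 nm fluorescence with per-spot signal-to-noise over triplicate slides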
# [15] = target: Follistatin (Homo sapiens) (UniProt P19883); experiment: FST protein binding to printed compounds – biochemical, small-molecule microarray, 635/667 nm fluorescence, primary screen (AID 1132); conditions: 635 nm fluorescence, higher = more signal
# [16] = target: Fibroblast growth factor 2 (Homo sapiens) (UniProt P09038); experiment: basic fibroblast growth factor binding to printed compounds – biochemical, small-molecule microarray, 635/667 nm fluorescence, primary screen (AID 1133); conditions: FGF2, fluorescence 635/667, higher = more signal
# [17] = JC-1 mitochondrial potential readout, lung cancer cells – cell-based, A549, JC-1 fluorescence, basal, 24 h, 100 nL, profiling panel (AID 1138); conditions: higher = more signal;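 note: A549 lung adenocarcinoma cells under basal conditions with no added stimulus; test concentration not given here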
# [18] = tested on: Lefty1; experiment: Lefty1 protein binding to printed compounds – biochemical, small-molecule microarray, 635/667 nm fluorescence, primary screen (AID 1139); conditions: fluorescence 635/667, higher = more signal
# [19] = tested on: wheat germ agglutinin (Triticum aestivum), Alexa647-labelled; experiment: Alexa647-WGA lectin binding to printed small molecules – biochemical, small-molecule microarray, 635/667 nm fluorescence, artefact control for SMM control-protein annotation, profiling panel (AID 1140); conditions: WGA-A647 binding, 635 nm fluorescence, higher = more signal;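 note: score merges 667 nm feature emission with signal to noise over triplicate slides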
# [20] = target: Luciferin 4-monooxygenase (Photinus pyralis) (UniProt P08659); experiment: inhibition of purified Photinus pyralis luciferase – biochemical, luminescence, purified enzyme, 2006 set, primary screen (AID 1141); conditions: purified firefly luciferase, SteadyGlo luminescence, 30 min; higher = more signal, called active from +8 up or from −8 down;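 note: cell-free assay with purified firefly luciferase at 100 ng per well in PBS; test concentration not given here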
# Chain of Luciferin 4-monooxygenase (Photinus pyralis) (P08659 whole entry, looked up): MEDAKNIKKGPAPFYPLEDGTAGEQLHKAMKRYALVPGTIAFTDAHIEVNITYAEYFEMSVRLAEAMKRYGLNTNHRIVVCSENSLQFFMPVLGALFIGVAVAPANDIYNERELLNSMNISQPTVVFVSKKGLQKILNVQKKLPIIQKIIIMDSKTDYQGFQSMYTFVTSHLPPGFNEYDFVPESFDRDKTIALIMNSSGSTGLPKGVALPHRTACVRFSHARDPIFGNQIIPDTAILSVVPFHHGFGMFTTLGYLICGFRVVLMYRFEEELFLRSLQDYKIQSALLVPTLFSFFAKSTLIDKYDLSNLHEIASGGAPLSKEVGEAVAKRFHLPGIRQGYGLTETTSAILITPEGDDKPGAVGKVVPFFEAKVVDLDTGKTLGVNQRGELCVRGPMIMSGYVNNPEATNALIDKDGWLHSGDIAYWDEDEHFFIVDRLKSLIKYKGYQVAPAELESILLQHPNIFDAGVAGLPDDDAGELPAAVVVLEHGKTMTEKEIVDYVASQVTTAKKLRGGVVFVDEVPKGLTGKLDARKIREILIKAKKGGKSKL
# Chain of Focal adhesion kinase 1 (Homo sapiens) (Q05397 whole entry, looked up): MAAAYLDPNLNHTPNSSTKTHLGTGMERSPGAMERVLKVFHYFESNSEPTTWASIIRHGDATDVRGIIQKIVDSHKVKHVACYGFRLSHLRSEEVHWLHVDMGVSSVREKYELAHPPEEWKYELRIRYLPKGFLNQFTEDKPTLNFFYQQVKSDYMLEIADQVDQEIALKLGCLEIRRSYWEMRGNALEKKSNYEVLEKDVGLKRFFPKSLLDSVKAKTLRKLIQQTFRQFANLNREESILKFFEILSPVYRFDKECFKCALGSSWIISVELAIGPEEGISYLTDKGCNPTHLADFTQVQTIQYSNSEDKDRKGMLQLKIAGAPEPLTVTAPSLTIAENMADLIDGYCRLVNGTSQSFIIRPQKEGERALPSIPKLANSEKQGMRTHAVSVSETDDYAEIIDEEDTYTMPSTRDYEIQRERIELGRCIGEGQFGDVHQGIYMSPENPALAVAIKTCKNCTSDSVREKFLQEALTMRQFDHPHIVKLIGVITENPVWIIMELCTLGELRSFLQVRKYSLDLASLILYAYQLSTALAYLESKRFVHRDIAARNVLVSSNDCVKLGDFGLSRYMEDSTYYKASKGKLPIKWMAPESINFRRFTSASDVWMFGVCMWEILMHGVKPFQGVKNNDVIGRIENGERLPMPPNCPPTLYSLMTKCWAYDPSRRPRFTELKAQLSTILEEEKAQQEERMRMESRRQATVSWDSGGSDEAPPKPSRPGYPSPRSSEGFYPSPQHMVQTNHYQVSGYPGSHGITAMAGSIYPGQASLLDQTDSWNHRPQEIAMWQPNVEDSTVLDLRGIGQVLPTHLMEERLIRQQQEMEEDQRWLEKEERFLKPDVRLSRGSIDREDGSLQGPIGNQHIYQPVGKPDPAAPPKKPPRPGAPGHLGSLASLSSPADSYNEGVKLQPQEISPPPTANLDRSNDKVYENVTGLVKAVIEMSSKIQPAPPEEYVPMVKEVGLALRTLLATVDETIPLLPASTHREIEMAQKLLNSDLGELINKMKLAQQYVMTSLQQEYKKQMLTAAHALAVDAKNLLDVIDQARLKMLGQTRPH
# Chain of Albumin (Bos taurus) (P02769 whole entry, looked up): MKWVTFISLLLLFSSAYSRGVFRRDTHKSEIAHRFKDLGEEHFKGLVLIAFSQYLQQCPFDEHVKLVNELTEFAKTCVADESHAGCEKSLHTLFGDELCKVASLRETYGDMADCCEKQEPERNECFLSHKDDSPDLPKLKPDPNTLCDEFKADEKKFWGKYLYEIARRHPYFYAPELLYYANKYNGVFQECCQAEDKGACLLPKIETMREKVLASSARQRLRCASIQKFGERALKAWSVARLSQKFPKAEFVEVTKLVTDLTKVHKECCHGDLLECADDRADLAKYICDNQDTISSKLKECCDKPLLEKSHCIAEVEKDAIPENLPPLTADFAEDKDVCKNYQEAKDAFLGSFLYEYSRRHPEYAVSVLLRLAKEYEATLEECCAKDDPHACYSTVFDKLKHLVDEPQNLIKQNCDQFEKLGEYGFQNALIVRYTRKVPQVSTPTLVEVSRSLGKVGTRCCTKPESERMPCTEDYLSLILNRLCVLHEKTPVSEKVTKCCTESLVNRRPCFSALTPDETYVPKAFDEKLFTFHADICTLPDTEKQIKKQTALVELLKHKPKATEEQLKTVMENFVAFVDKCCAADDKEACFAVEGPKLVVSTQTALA
# Chain of Follistatin (Homo sapiens) (P19883 whole entry, looked up): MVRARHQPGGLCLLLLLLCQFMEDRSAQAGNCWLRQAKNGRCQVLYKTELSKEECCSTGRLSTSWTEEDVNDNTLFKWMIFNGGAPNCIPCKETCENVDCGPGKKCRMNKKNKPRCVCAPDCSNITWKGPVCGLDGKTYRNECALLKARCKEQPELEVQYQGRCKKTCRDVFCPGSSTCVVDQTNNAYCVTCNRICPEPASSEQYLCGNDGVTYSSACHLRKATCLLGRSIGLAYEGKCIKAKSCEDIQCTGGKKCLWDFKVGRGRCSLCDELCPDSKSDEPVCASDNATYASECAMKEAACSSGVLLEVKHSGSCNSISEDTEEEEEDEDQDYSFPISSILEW
# Chain of Concanavalin-A (Canavalia ensiformis) (P02866 whole entry, looked up): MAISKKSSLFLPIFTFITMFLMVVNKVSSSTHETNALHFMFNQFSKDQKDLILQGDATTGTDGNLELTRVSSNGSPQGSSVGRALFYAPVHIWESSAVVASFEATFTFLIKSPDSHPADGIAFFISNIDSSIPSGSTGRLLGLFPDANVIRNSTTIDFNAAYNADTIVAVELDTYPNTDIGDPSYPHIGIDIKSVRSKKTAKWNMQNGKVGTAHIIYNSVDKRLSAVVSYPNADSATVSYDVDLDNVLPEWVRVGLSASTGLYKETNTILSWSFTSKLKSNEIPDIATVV
# Chain of Fibroblast growth factor 2 (Homo sapiens) (P09038 whole entry, looked up): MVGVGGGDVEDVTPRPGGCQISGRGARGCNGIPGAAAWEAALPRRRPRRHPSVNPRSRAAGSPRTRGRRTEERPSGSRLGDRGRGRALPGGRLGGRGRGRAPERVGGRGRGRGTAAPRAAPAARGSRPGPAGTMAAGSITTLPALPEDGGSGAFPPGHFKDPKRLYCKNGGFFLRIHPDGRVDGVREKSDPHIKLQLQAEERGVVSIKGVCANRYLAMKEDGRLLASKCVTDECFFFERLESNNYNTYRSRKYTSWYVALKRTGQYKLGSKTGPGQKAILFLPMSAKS
Compound,composite z-score [1],composite Z-score [2],composite z-score [3],composite z-score [4],composite z-score [5],composite z-score [6],composite z-score [7],composite z-score [8],composite z-score [9],composite z-score [10],composite z-score [11],composite z-score [12],composite z-score [13],composite z-score [14],composite z-score [15],composite z-score [16],z-score [17],composite z-score [18],composite z-score [19],z-score [20]
O=C1C2C=CC(C(O)C(c3ccccc3)c3ccccc3)N(Nc3ccccc3)C2C(=O)N1c1ccccc1 (stereo not given),0.876,0.312 (inactive),0.278,-0.0633,0.619,2.17,0.0595,1.3,-0.236,0.942,0.59,1.28,0.175,1.03,1.29,0.472,0.0105,0.707,0.882,-1.05 (inactive)
O=C1c2ccccc2[C@@]2(Cc3ccccc3N(Cc3ccccc3)C2=O)[C@H](c2ccc(CO)cc2)N1Cc1ccccc1,-0.819,0.225 (inactive),-0.132,-0.125,0.19,-0.137,0.407,-0.42,-0.845,-0.571,-1.16,-1.58,-0.667,-0.936,-1,-1.01,0.0926,-1.09,0.168,0.407 (inactive)
C=CCOC(=O)[C@@H]1[C@H]2C(=O)O[C@H](c3ccccc3)[C@H](c3ccccc3)N2[C@H](c2ccc(OCCOC(=O)[C@H]3C[C@H]4C(=O)NCC(=O)N4[C@H]3c3ccc(O)cc3)cc2)[C@@]12C(=O)Nc1ccc(I)cc12,-1.07,0.683 (inactive),-0.0711,-0.117,0.323,1.94,-0.159,1.29,0.826,1.16,1.24,1.19,0.701,0.732,1.27,1.39,-1.1,1.06,0.665,-0.483 (inactive)
N#Cc1ccc(C(O)C2C=CC3C(=O)N(c4ccccc4)C(=O)C3N2Nc2ccc([N+](=O)[O-])cc2)cc1 (stereo not given),0.895,0.453 (inactive),0.0749,0.0912,0.748,2.45,1.05,1.28,-0.558,1.23,2.33,1.25,0.895,0.991,0.499,-0.207,-2.34,-0.44,1.4,0.279 (inactive)
CC(C)C(=C=CC[C@@H](O)c1cccc(OCCO)c1)CCO,0.161,-0.137 (inactive),0.0996,-0.0519,0.705,0.502,0.0157,0.0316,0.55,-0.114,0.241,0.0895,-0.0966,0.236,1.14,1.61,0.265,0.524,0.271,-0.852 (inactive)
CCCC[C@@H]1C[C@H]1[C@@H](NC(=O)c1ccc(C(F)(F)F)cc1)c1ccc(C(=O)OC)cc1,0.0711,0.0888 (inactive),0.0501,-0.0347,0.441,1.27,1.25,0.504,1.27,0.441,1.21,0.411,0.135,0.366,1.25,-0.115,1.19,0.944,0.849,0.915 (inactive)
CCCCC(=C=CC[C@@H](O)c1cccc(OCCO)c1)CCO,0.319,-0.462 (inactive),-0.119,-0.142,0.34,0.592,0.0297,0.158,-0.596,-0.0305,-0.378,-0.437,-0.0962,0.449,0.242,0.154,0.613,0.448,0.771,-0.656 (inactive)
COc1ccc(C#Cc2ccc3c(c2)[C@]2(C(=O)N3)[C@H](C(=O)Nc3nc4ccccc4s3)[C@H]3C(=O)O[C@H](c4ccccc4)[C@H](c4ccccc4)N3[C@@H]2c2ccc(OCCO)cc2)cc1,0.789,0.403 (inactive),0.109,-0.0486,0.622,2.46,0.816,1.31,0.254,1.17,1.11,0.98,0.266,0.731,1.38,0.83,-2.33,0.949,1.29,-3.53 (inactive)
C=CCC(OC(C)=O)[C@@H]1[C@@H](N(Cc2cccc3ccccc23)C(=O)c2ccc(C)cc2)c2cc(OCCCO)ccc2N1C(=O)c1ccc2ccccc2n1 (stereo not given in full),0.526,-0.104 (inactive),0.366,0.0239,0.246,0.72,0.158,0.478,0.618,-0.202,-0.24,0.098,0.348,0.682,0.584,0.0013,0.644,0.644,0.391,-1.05 (inactive)
O=C1NC(=O)C2C1C=CC(C(O)c1cccc(O)c1)N2Nc1ccc(Cl)cc1Cl (stereo not given),0.33,-0.136 (inactive),-0.0043,0.0592,0.757,1.4,-0.452,-1.81,-0.474,-0.0019,0.33,-0.0332,0.263,-0.348,-0.127,0.0853,-0.812,-0.317,0.447,-0.259 (inactive)
COCCOC(=O)N1C(=O)[C@@]2(c3ccccc31)[C@H](C(N)=O)[C@H]1C(=O)O[C@H](c3ccccc3)[C@H](c3ccccc3)N1[C@@H]2c1ccc(OCCO)cc1,0.787,1.32 (inactive),-0.0055,-0.123,0.508,1.74,0.103,1.31,0.33,1.15,0.918,1.24,0.451,0.927,1.11,0.807,0.101,0.619,0.982,0.346 (inactive)
